TEAD-YAP block: TEAD-YAP interaction inhibition | HEK-TIYL cells, TEAD-Gal4/YAP UAS-luciferase luminescence | inhibition, % at 9.12 µM | 1.4% of 640,000 active | AID 1259422; in the data active means inhibition above about 32%;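 further: 0% = median of test compound wells and 100% = reference inhibitor wells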
GPR151 ag: activates the human receptor GPR151; Q8TDV0; PathHunter beta-arrestin GPR151 cells, luminescence; activation, % at 11.2 µM; 1% of 650,000 active; AID 1508602; in the data active means activation above about 4.9%;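 further: 0% = median of compound wells and 100% = cells with positive control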
Target sequence (Q8TDV0 whole entry, looked up): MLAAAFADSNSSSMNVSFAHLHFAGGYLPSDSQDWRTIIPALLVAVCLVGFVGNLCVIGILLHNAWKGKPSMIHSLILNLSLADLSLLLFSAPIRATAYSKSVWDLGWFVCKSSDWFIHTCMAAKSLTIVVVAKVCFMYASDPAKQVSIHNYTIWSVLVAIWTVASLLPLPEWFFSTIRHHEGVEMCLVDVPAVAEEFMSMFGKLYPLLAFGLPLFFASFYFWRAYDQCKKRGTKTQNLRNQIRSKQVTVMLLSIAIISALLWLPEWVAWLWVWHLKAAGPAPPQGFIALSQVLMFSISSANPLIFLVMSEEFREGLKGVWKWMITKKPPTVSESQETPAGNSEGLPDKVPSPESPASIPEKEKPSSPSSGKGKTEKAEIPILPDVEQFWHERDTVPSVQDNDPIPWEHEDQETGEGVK
MITF inh: human MITF inhibition, primary screen | inhibition, % at 2.6 µM | 0.91% of 650,000 active | AlphaScreen MITF homodimerization, bead proximity signal; in the data active means inhibition above about 50%;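 further: 0% = vehicle wells with protein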
FBW7 activator: human FBW7 E3 ligase activation, primary screen; Q969H0; AlphaScreen FBW7–phospho-cyclin E peptide binding, activator screen; normalized activity (activation), % at 26.1 µM; 0.13% of 650,000 active; AID 1259310; in the data active means normalized activity above about 1.9%;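 further: purified mutant Fbw7 with reduced substrate affinity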
Active calls of the source: *; ! = a repeat was not active. Shown are actives, neighbours in structure and some others; about 3.4% of the full set was active somewhere.

`Cc1ccc(NC(=O)/C(Cl)=C\c2ccccc2)cc1` gave TEAD-YAP block 65.5*, GPR151 ag -3.9, MITF inh 14.1 and FBW7 activator 0.8.
`O=C1c2ccc(O)c(O)c2C(=O)c2c(O)ccc(O)c21` gave TEAD-YAP block 2.1, GPR151 ag 1.5, MITF inh 66.2* and FBW7 activator 0.9.
`Cc1cccc(CNCc2cc(NS(C)(=O)=O)cc(C(=O)Nc3ccccc3)c2)c1` gave TEAD-YAP block -8.2, GPR151 ag 0.2, MITF inh 9.5 and FBW7 activator 0.0.
`CC(=O)N1CCSc2cc(S(=O)(=O)Nc3ccc(C(C)C)cc3)ccc21` gave TEAD-YAP block -10.2, GPR151 ag 0.3, MITF inh -10.1 and FBW7 activator -0.3.
`CCCc1ccc(C(=O)Oc2ccc(-c3ccc(CCC)cn3)cc2)cc1` gave TEAD-YAP block 22.7, GPR151 ag -1.5, MITF inh 12.3 and FBW7 activator 0.2.
For COc1cc(/C=C/C(=O)OCC(=O)N2CC3(C)CC2CC(C)(C)C3)ccc1OCC#N (configuration not stated) the results were TEAD-YAP block 4.5, GPR151 ag 1.6, MITF inh 18.4 and FBW7 activator 0.4.
Cc1cc(/C=N\Nc2ccc([N+](=O)[O-])cn2)c(C)n1-c1ccccc1F was read as TEAD-YAP block -56.9, GPR151 ag 0.1, MITF inh -10.7 and FBW7 activator 0.1.
For CCCCCn1c(SCC(=O)c2ccccc2)nc2cc(C(=O)N(CC)CC)ccc2c1=O the results were TEAD-YAP block 5.7, GPR151 ag -0.5, MITF inh 23.9 and FBW7 activator 0.1.
Screening COc1cc([N+](=O)[O-])ccc1N/C(N)=N/c1nc(C)cc(C)n1 returned TEAD-YAP block 56.8*!, GPR151 ag 0.1, MITF inh -19.6 and FBW7 activator 0.1.
`Oc1ccc(/C=N/NC(=S)NCCN2CCOCC2)c(O)c1` gave TEAD-YAP block -6.4, GPR151 ag 1.6, MITF inh 93.6* and FBW7 activator -1.2.
O=C(/C=C/Nc1ccc(Br)cc1Cl)c1ccco1 was read as TEAD-YAP block 93.6*, GPR151 ag -4.0, MITF inh 10.7 and FBW7 activator -0.2.
For COc1cccc(NC(=O)CSc2nc3cc4c(cc3cc2C#N)OCO4)c1 the results were TEAD-YAP block 16.5, GPR151 ag -0.3, MITF inh 3.1 and FBW7 activator 0.3.
C=CCN1C(=O)/C(=C\c2cc(C)n(-c3ccccc3F)c2C)C(C(=O)OC)=C1C was read as TEAD-YAP block 35.8*, GPR151 ag -0.6, MITF inh 0.7 and FBW7 activator 0.1.
`COc1ccc(/C=C2/Sc3ccccc3NC2=O)cc1Br` gave TEAD-YAP block -30.7, GPR151 ag -0.7, MITF inh 3.3 and FBW7 activator 0.0.
Screening CCC(=O)Nc1sc2c(c1-c1nc3ccccc3s1)CCN(CC)C2 returned TEAD-YAP block 54.3*, GPR151 ag 2.5, MITF inh 6.3 and FBW7 activator 0.4.
Nc1ccc(-c2ccc3cnc(Nc4ccc(-n5cnc(N6CCOCC6)n5)cc4)nc3c2)cn1 was read as TEAD-YAP block 64.8*, GPR151 ag 1.9, MITF inh 1.8 and FBW7 activator 1.4.
For COC(=O)CNS(=O)(=O)Nc1ccc(-c2nc3ccc(C)cc3s2)cc1 the results were TEAD-YAP block 67.4*, GPR151 ag -5.5, MITF inh 8.8 and FBW7 activator -0.1.
COc1ccc(-c2nc3s/c(=C\c4ccc([N+](=O)[O-])cc4)c(=O)n3n2)cc1 was read as TEAD-YAP block 5.3, GPR151 ag 1.6, MITF inh 5.6 and FBW7 activator 0.0.
`COc1ccc(O)c(/C=N/NC(=O)c2cncc(Br)c2)c1` gave TEAD-YAP block 81.0*, GPR151 ag -0.1, MITF inh -41.3 and FBW7 activator -0.1.
For Nc1ccc2nc(-c3ccccc3)sc2c1 the results were TEAD-YAP block 84.6*, GPR151 ag -7.9, MITF inh 9.8 and FBW7 activator 2.7*.
Cc1ccc(-n2c(SCC(=O)NNC(=S)Nc3ccccc3)nnc2-c2ccc(Cl)cc2)cc1 was read as TEAD-YAP block -2.5, GPR151 ag 0.6, MITF inh -0.8 and FBW7 activator -0.2.
`COc1ccc(C(=O)Nc2cc(Nc3ccccc3C(N)=O)ccn2)cc1` gave TEAD-YAP block 36.7*, GPR151 ag 0.3, MITF inh 1.4 and FBW7 activator -0.1.
Screening CN(C)/C=C/C=C/C=C1\CCC/C(=C\C=C\N(C)C)C1=O returned TEAD-YAP block 7.6, GPR151 ag -0.8, MITF inh 77.8* and FBW7 activator -0.1.
Screening Cc1ccccc1NCn1c(=O)oc2cc([N+](=O)[O-])ccc21 returned TEAD-YAP block 0.5, GPR151 ag 1.3, MITF inh -2.4 and FBW7 activator 0.0.
COc1ccc(NC(=O)/C(C#N)=C\c2ccccc2O)cc1 was read as TEAD-YAP block 39.7*, GPR151 ag -2.8, MITF inh 19.3 and FBW7 activator 0.3.
Screening CC(C)(C)NC(=O)C(=O)N/N=C/c1ccccc1O returned TEAD-YAP block -44.4, GPR151 ag 0.1, MITF inh 53.0* and FBW7 activator -1.8.
Screening O=C(NCCN1CCOCC1)c1cccc(-n2ncc3cc(Nc4ccccc4Cl)ccc32)c1 returned TEAD-YAP block 10.6, GPR151 ag -0.7, MITF inh 4.9 and FBW7 activator -0.3.
`Oc1ccc(O)c(Cc2nc3ccccc3s2)c1` gave TEAD-YAP block 52.9*, GPR151 ag 4.3, MITF inh 1.9 and FBW7 activator -0.1.
COc1ccc(CNC(=O)c2cc(Sc3ccc(Cl)cc3)nc3ccccc23)cc1 was read as TEAD-YAP block -0.1, GPR151 ag -0.2, MITF inh -0.1 and FBW7 activator -0.1.
CSC(=S)n1c(C)nc2ccccc21 was read as TEAD-YAP block -2.2, GPR151 ag 1.1, MITF inh -1.3 and FBW7 activator -0.2.
`CCOC(=O)C1=C(C)NC2=C(C(=O)CC(c3ccc(OC)c(OC)c3)C2)C1c1ccc(Cl)c(Cl)c1` (configuration not stated) gave TEAD-YAP block 12.5, GPR151 ag 2.7, MITF inh 2.7 and FBW7 activator 0.3.
CCOC(=O)c1[nH]c(C)c(C(=O)Nc2cc(Cl)ccc2C)c1C was read as TEAD-YAP block 47.4*, GPR151 ag -0.3, MITF inh -10.3 and FBW7 activator -0.3.
`Clc1ccccc1CN1c2ccccc2N(Cc2ccccc2Cl)C1c1ccccc1Cl` gave TEAD-YAP block 81.1*, GPR151 ag 1.0, MITF inh 6.3 and FBW7 activator 0.6.
Screening Cc1ccccc1-n1nc2c(c1NC(=O)c1cc([N+](=O)[O-])ccc1Cl)CSC2 returned TEAD-YAP block 74.3*, GPR151 ag -0.1, MITF inh 11.0 and FBW7 activator -0.1.
Screening Cc1ccc(Nc2nc(-c3cccnc3)cs2)c(C)c1 returned TEAD-YAP block 48.6*, GPR151 ag -3.5, MITF inh 11.6 and FBW7 activator 0.1.
Cc1ccc2nc(-c3ccc(NC(=O)/C=C\C(=O)O)cc3)sc2c1 was read as TEAD-YAP block 34.9*, GPR151 ag 0.1, MITF inh -1.4 and FBW7 activator 0.1.
Cc1ccccc1CN1CCN2C(=O)[C@@H]3CCCN3C(=O)[C@H]2C1 was read as TEAD-YAP block 45.8*, GPR151 ag -0.9, MITF inh 17.2 and FBW7 activator 0.8.

High-throughput results deposited in PubChem by The Scripps Research Institute Molecular Screening Center.
